Consider 7 compounds from PubChem BioAssay (NCI).

Compounds without any hit were thinned out: in the full panel of roughly 83,000, 20% have a hit.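 Note: values are percent growth. 100 is the growth of untreated cells, values between 100 and 0 indicate rising inhibition; between -100 and 0 indicates cell death.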 A number with no mark means an inactive call. Active and inactive are the calls of the source. How the source made its calls: active means growth percent below 10; inactive means the rest.

What all share (assay): NCI-60 one-dose screen, 48 h (100 = growth as untreated, 0 = no growth, -100 = all killed)
Common to all, as to settings: 10 µM unless noted

In experiment [1] the test system is NCI-H23 lung.
The subject of experiment [2] is NCI-H226 lung.
Experiment [3] concerns NCI-H322M lung.
Experiment [4] concerns HOP-62 NSCLC.
The test system of experiment [5] is NCI-H460 lung.
Experiment [6] relates to HOP-92 NSCLC.
Experiment [7] relates to NCI-H522 lung.
In experiment [8] the test system is A549/ATCC NSCLC.
Experiment [9] has as its system 786-0 renal.
The test system of experiment [10] is COLO 205 colon.
Experiment [11] concerns DU-145 prostate.
Experiment [12] has as its system K-562 leukemia.
In experiment [13] the test system is MALME-3M melanoma.
Experiment [14] deals with MDA-MB-231 breast.
Experiment [15] relates to RXF 393 renal.
For experiment [16], the system named is SF-268 CNS.
Experiment [17] relates to SF-295 CNS.
Experiment [18] relates to SF-539 CNS.
The test system of experiment [19] is UACC-257 melanoma.
The subject of experiment [20] is M14 melanoma.

In the case of `COc1cc(-c2nc3occn3c2-c2ccnc(NCCCNS(=O)(=O)c3ccc(O)cc3)n2)ccc1F`, the growth in experiment [1] was 92.6%; in experiment [2] it was 96.8%; in experiment [3] it was 113%; in experiment [4] it was 95%; in [5] it was 102%; in experiment [6], 86.7%. For the same compound, the growth was 72.4% in [7]; 94.3% in [8]; 122% in experiment [9]; 45% in experiment [10]; 110% in experiment [11]; 80.6% in experiment [12]. Also, the growth is -7.42% (active) in experiment [13]; 67.1% in experiment [14]; 105% in [15]; 110% in [16]; 91.6% in experiment [17]; 110% in [18]. Also, the growth was 54.4% in experiment [19] and 26.2% in [20].
`CCOC(=O)c1nc2c3ccccc3cnn2c1C(=O)c1ccc(OC)cc1`: the growth is 84.4% in experiment [1]; 81.9% in experiment [2]; 101% in experiment [3]; 77.4% in [4]; 103% in experiment [5]; 86.5% in experiment [6]. Besides, the growth was 95.2% in experiment [7]; 87.2% in experiment [8]; 102% in experiment [9]; 97.5% in experiment [10]; 105% in experiment [11]; 96.9% in [12]. Besides, the growth in experiment [13] was 102%; in experiment [14] it was 81.7%; in [15], 106%; in experiment [16] it was 103%; in experiment [17], 98.7%; in experiment [18] it was 97.7%. Further, the growth in experiment [19] was 95.4%; in experiment [20], 101%.
In the case of `Cn1ccnc1CN1CCSC(C(=O)Nc2ccccc2)C1` (stereo not given), the growth in [1] was 101%; in [2], 87.1%; in experiment [3] it was 88.7%; in experiment [4], 81.5%; in experiment [5] it was 94.8%; in experiment [6], 88.7%. Also, the growth is 85.6% in experiment [7]; 83.8% in [8]; 98% in experiment [9]; 112% in [10]; 100% in [11]; 92.1% in [12]. For the same compound, the growth in experiment [13] is 96.6%; in experiment [14] it was 104%; in experiment [15], 94.2%; in experiment [16] it was 95.1%; in [17], 92.9%; in experiment [18] it was 96%. Besides, the growth is 79.6% in experiment [19] and 98.1% in experiment [20].
`COc1ccccc1/C=C1\COc2ccc(O)c(O)c2C1=O`: the growth in [1] was 40.8%; in [2] it was 76%; in experiment [3], 46.2%; in experiment [4], 17.3%; in experiment [5] it was 24.6%; in [6], 29.6%. For the same compound, the growth in experiment [7] is -42.3% (active); in experiment [8] it was 50.6%; in experiment [9], 2.1% (active); in experiment [10] it was 77.9%; in [11], 5.75% (active); in [12], 2.89% (active). Further, the growth in [13] was 6.18% (active); in experiment [14], 17.4%; in experiment [15] it was 36.6%; in experiment [16], 32%; in experiment [17], 90.8%; in experiment [18], -23.5% (active). Besides, the growth in [19] was 33.6%; in experiment [20], 29%.
On to `Cn1c(=O)c2c(nc(Nc3cc(=O)[nH]c(=O)[nH]3)n2Cc2ccccc2)n(C)c1=O`, for which the growth in experiment [1] was 91.5%; in experiment [2], 86.6%; in experiment [3], 97.9%; in experiment [4], 20.6%; in experiment [5] it was 2.91% (active); in experiment [6] it was 80.5%. For the same compound, the growth is 4.24% (active) in [7]; 12.3% in [8]; 102% in [9]; -2.38% (active) in [10]; 2.17% (active) in [11]; 87.5% in experiment [12]. Also, the growth in [13] was 103%; in [14] it was 99.7%; in experiment [15], 81.7%; in experiment [16] it was 24.9%; in [17], 101%; in experiment [18] it was 94.2%. The growth in [19] is 47.3%; in [20] it was 91.8%.
For `O=C1/C(=C/c2ccc(F)c(F)c2)CN(C(=O)C(Cl)Cl)C/C1=C\c1ccc(F)c(F)c1`, the growth in [1] was -81.2% (active); in experiment [2] it was -17% (active); in experiment [3], -86% (active); in [4], -57.7% (active); in experiment [5] it was -71.9% (active); in [6], -62.6% (active). Besides, the growth in experiment [7] was -81.8% (active); in experiment [8], -52.1% (active); in experiment [9], -96% (active); in experiment [10], -85.8% (active); in [11], -98.1% (active); in experiment [12], -19.4% (active). For the same compound, the growth in [13] was -80.2% (active); in [14], -73.7% (active); in [15], -93.1% (active); in experiment [16], -39.4% (active); in [17], -96.8% (active); in experiment [18], -98.9% (active). For the same compound, the growth in [19] is -74.8% (active); in experiment [20], -90.1% (active).
As to `COc1ccc(-c2csc(NC(=O)CN3CCN(CCO)CC3)n2)cc1NS(=O)(=O)c1cccc2c(N(C)C)cccc12`, the growth is 88.1% in experiment [1]; 92.5% in [2]; 89.9% in experiment [3]; 79.9% in [4]; 67.1% in experiment [5]; 50.7% in [6]. The growth in experiment [7] is 79%; in experiment [8], 75.7%; in experiment [9], 57.7%; in [10] it was 62%; in experiment [11] it was 78.4%; in experiment [12], 23.1%. The growth is -67.9% (active) in [13]; 71.9% in experiment [14]; 57.7% in [15]; 81.2% in experiment [16]; 29.7% in [17]; 65.7% in experiment [18]. In addition, the growth was 68.4% in [19] and -73.6% (active) in experiment [20].
